Reference: PubChem BioAssay AID2641 (National Center for Advancing Translational Sciences (NCATS), 2010)
Values joined by “and” are separate entries in the source; they are usually repeats but may differ in a detail not shown here. Identical values can stand only once. Active and inactive are the calls of the source. No rule for the calls is given here.

target: Lysosomal alpha-glucosidase (Homo sapiens) (UniProt P10253); test: qHTS Assay for Inhibitors of Human alpha-Glucosidase as a Potential Chaperone Treatment of Pompe Disease: Stabilizers of Alpha-Glucosidase Under Thermal Denaturation Conditions; settings: Recombinant GAA thermal denaturation, residual activity over time, active compounds read high; at 0.31 µM unless noted
Description: NIH Chemical Genomics Center [NCGC]
NIH Molecular Libraries Probe Production centers Network [MLPCN]
Assay Submitter (PI): Wei Zheng
Alpha-glucosidase is responsible for hydrolysis of terminal, non-reducing 1,4-linked alpha-D-glucose residues with release of alpha-D-glucose. It is a lysosomal hydrolase that is required for the degradation of a small percentage (1-3%) of cellular glycogen in human. Deficiency of this enzyme results in glycogen-storage disease type II (GSDII), also referred to as Pompe disease, an autosomal recessive disorder. Structurally normal glycogen is accumulated in lysosomes and cytoplasm in affected patients, primarily in muscle tissues. Excessive glycogen storage within lysosomes may interrupt normal functioning of other organelles and leads to cellular injury. In turn, this leads to enlargement and dysfunction of the entire organ involved (eg, cardiomyopathy and muscle weakness).
It has reported that the improper folding and trafficking of alpha-glucosidase resulting from the genetic mutations may account for a significant number of Pompe patients. […] We optimized this alpha-glucosidase assay in 1536-well plate format for identifying the novel small molecule inhibitors with the structures other than the sugar analogs in order to develop the new pharmacological chaperones.
This assay involves heating purified alpha-glucosidase (Myozyme) in the presence of inhibitors to observe potential stabilization of the enzyme. This binding assay is an indirect measure of chaperone activity, as stabilization may imply proper folding and trafficking of the enzyme to its functional site. Alpha-glucosidase was pre-incubated with only DMSO or 50x IC50 of compound before being exposed to 68 °C heat inactivation. The heating was measured over time, and it was observed that untreated alpha-glucosidase lost more of its activity over time than enzyme treated with compounds.
Temperature Denature Protocol for alpha-Glucosidase
Assay buffer: 50 mM citric acid (titrated with potassium phosphate to pH 5.0), 0.01% Tween-20
1. Prepare 80X solution alpha-glucosidase solution (3.2 nM*80=[…]) in assay buffer.
2. Divide solution into separate 1.5 ml tubes.
3. For each compound, add 50X IC50:
50x IC50 1-DNJ […]
50x IC50 of the […]
4. Incubate 10 min RT after compound addition.
5. Distribute 10 ul from each tube into PCR tubes.
6. Time course of heating: Heat solutions at 68C for 60 min, taking a set of tubes out at 10, 20, 30, 45, and 60 min, while keeping one set on ice whole time.
7. After heating, take out tubes and place on ice for a minimum of 5 min.
8. Transfer 10 ul solution to 790 ul (1:80 dilution) buffer in 1.5 ml tube.
9. Vortex and take three 20 ul aliquots and put in 384 plate.
10. Add 20 ul substrate solution to each well (100 uM 4-methylumbelliferyl alpha-D-glucopyranoside).
12. Add 25 ul stop solution (1 M NaOH, 1 M glycine pH 10).
13. Detect the assay plate in a ViewLux plate reader (PerkinElmer) with Ex=365 nm and Em=440nm.

Residual activity vs control after 60 min heating, active:
O=C1Cc2cc(S(=O)(=O)N3CCN(c4ccc([N+](=O)[O-])cc4)CC3)ccc2N1 464%
N#Cc1ccc(N2CCN(S(=O)(=O)c3ccc4c(c3)CC(=O)N4)CC2)cc1 480%
CC(=O)c1ccc(N2CCN(S(=O)(=O)c3ccc4c(c3)CC(=O)N4)CC2)cc1 909% and 724% and 584%
O=C1Cc2cc(S(=O)(=O)N3CCN(c4ccc(O)cc4)CC3)ccc2N1 170%
CC(=O)c1ccc(N2CCN(S(=O)(=O)c3cc4c(cc3Cl)NC(=O)C4)CC2)cc1 675%
OCC1NCC(O)C(O)C1O (stereo not drawn) 421% [at 0.016 µM]
O=Cc1ccc(N2CCN(S(=O)(=O)c3ccc4c(c3)CC(=O)N4)CC2)cc1 299%
O=C1Cc2cc(S(=O)(=O)N3CCN(c4ccc(C(=O)O)cc4)CC3)ccc2N1 302%
